Experimental data as given in the antibiotic and cytotoxicity screens of Wong et al. (2023).
In all, about 39,000 compounds went through this assay and about 3,300 (8.5%) were called active. Many of the other results were omitted from the sample, so actives are more common in it than they were.

What follows are molecules tested on HepG2 (assay: cytotoxicity call (relative viability < 0.9)). Conditions: 10 µM.
C[C@@H]1CN([C@H](C)CO)C(=O)c2cccc(NC(=O)Nc3ccccc3)c2O[C@@H]1CN(C)Cc1ccc(C(=O)Nc2ccccc2N)cc1 was tested, and the cytotoxicity call was “inactive”. In the case of C[C@@H]1CCCCO[C@@H](CN(C)Cc2ccc3c(c2)OCO3)[C@H](C)CN([C@H](C)CO)C(=O)c2cc(NC(=O)Nc3ccc4c(c3)OCO4)ccc2O1, the cytotoxicity call is reported as “active”. In the case of C[C@@H]1CCCCO[C@@H](CN(C)Cc2ccc(C(=O)O)cc2)[C@H](C)CN([C@H](C)CO)C(=O)c2cc(NS(=O)(=O)c3cccs3)ccc2O1, the cytotoxicity call is reported as “inactive”. CCN1CCCC1CNC(=O)c1cc(S(N)(=O)=O)ccc1OC (stereo not drawn) was tested, and the cytotoxicity call was “inactive”. C[C@H](CO)N1C[C@H](C)[C@@H](CN(C)C(=O)Nc2ccc(C(F)(F)F)cc2)Oc2c(NC(=O)c3nc4ccccc4s3)cccc2C1=O was tested, and the cytotoxicity call was “inactive”. CC(C)Oc1cccc(CC(=O)N2CCC[C@](CC[N+]34CCC(c5ccccc5)(CC3)CC4)(c3ccc(Cl)c(Cl)c3)C2)c1 was tested, and the cytotoxicity call was “inactive”. For O=C(Nn1cnnc1)c1ccccc1, the cytotoxicity call was “inactive”. C[C@@H]1CCCCO[C@@H](CN(C)Cc2ccncc2)[C@@H](C)CN([C@H](C)CO)C(=O)c2cc(NC(=O)Nc3ccc(C(F)(F)F)cc3)ccc2O1 was tested, and the cytotoxicity call was “active”. With C[C@H](CO)N1C[C@H](C)[C@@H](CN(C)S(=O)(=O)c2ccc(Cl)cc2)Oc2ccc(NC(=O)Nc3cccc4ccccc34)cc2CC1=O the cytotoxicity call was “inactive”. Cn1c(=O)c2[nH]cnc2n(C)c1=O.NCCN was tested, and the cytotoxicity call was “inactive”. With COc1ccc(NC(=O)N(C)C[C@H]2Oc3ncc(C#CC(C)C)cc3C(=O)N([C@H](C)CO)C[C@H]2C)cc1 the cytotoxicity call was “inactive”. In the case of C[C@@H]1CN([C@@H](C)CO)C(=O)Cc2cc(NC(=O)Nc3cccc4ccccc34)ccc2O[C@@H]1CN(C)C(=O)Nc1ccc(C(F)(F)F)cc1, the cytotoxicity call is reported as “inactive”. With Cc1ccc(S(=O)(=O)Nc2ccc3c(c2)C(=O)N([C@H](C)CO)C[C@H](C)[C@H](CN(C)S(=O)(=O)c2ccc(F)cc2)OCCCC[C@H](C)O3)cc1 the cytotoxicity call was “inactive”. With C[C@H](CO)N1C[C@H](C)[C@@H](CN(C)Cc2ccc3c(c2)OCO3)Oc2c(NC(=O)C3CCOCC3)cccc2C1=O the cytotoxicity call was “inactive”. In the case of COc1cccc(C#Cc2ccc3c(c2)O[C@H](CN(C)C(=O)c2ccccn2)[C@@H](C)CN([C@H](C)CO)S3(=O)=O)c1, the cytotoxicity call is reported as “inactive”. For C[C@@H]1CCCCO[C@@H](CN(C)C(=O)c2ccncc2)[C@@H](C)CN([C@H](C)CO)C(=O)c2cc(NC(=O)C3CCCCC3)ccc2O1, the cytotoxicity call was “inactive”. CCC1(O)C(=O)OCc2c1cc1n(c2=O)Cc2cc3c(CN(C)C)c(O)ccc3nc2-1.Cl (stereo not drawn) was tested, and the cytotoxicity call was “active”. In the case of O=C(C[C@H]1CC=CC[C@H](Cc2ccc(F)cc2)C(=O)OC[C@@H](Cc2c[nH]c3ccccc23)NC1=O)NCCO, the cytotoxicity call is reported as “inactive”. C[C@H](CO)N1C[C@H](C)[C@@H](CN(C)Cc2ccc(C(F)(F)F)cc2)Oc2ccc(NC(=O)C3CCCCC3)cc2CC1=O was tested, and the cytotoxicity call was “inactive”. In the case of COc1ccc(NC(=O)Nc2ccc3c(c2)CC(=O)N([C@H](C)CO)C[C@H](C)[C@H](CN(C)C(=O)Nc2ccc(C(F)(F)F)cc2)O3)cc1, the cytotoxicity call is reported as “inactive”. C[C@H](CO)N1C[C@H](C)[C@@H](CN(C)Cc2ccc(Oc3ccccc3)cc2)Oc2ncc(-c3ccncc3)cc2C1=O was tested, and the cytotoxicity call was “inactive”. In the case of CSCC[C@H](NC(=O)[C@H](Cc1ccc(OS(=O)(=O)O)cc1)NC(=O)[C@@H](N)CC(=O)O)C(=O)NCC(=O)N[C@@H](Cc1c[nH]c2ccccc12)C(=O)N[C@@H](CCSC)C(=O)N[C@@H](CC(=O)O)C(=O)N[C@@H](Cc1ccccc1)C(N)=O, the cytotoxicity call is reported as “active”. In the case of Cc1ccc(S(=O)(=O)N(C)C[C@@H]2OCCCC[C@H](C)Oc3ccc(NC(=O)Cc4ccccc4)cc3C(=O)N([C@H](C)CO)C[C@@H]2C)cc1, the cytotoxicity call is reported as “active”. For CC(=O)O[C@@H]1[C@@H](O)C[C@@]2(C)[C@@H](CC[C@@H](C)[C@@]23Cc2c(O)cc4c(c2O3)CN([C@@H](CCC(=O)O)C(=O)O)C4=O)C1(C)C, the cytotoxicity call was “inactive”. O=C(N/N=C/[C@H](O)[C@@H](O)[C@H](O)CO)c1ccccc1O was tested, and the cytotoxicity call was “inactive”. COc1ccc(NC(=O)Nc2cccc3c2O[C@H](CN(C)Cc2ccc(-c4ccccc4)cc2)[C@H](C)CN([C@@H](C)CO)C3=O)cc1 was tested, and the cytotoxicity call was “active”. In the case of O=C(C[C@H]1CC[C@H]2[C@@H](COC[C@H](O)CN2S(=O)(=O)c2ccc(F)cc2)O1)N[C@H]1CCN(Cc2ccccc2)C1, the cytotoxicity call is reported as “inactive”. O=C1O[C@H](c2ccccc2)[C@H](c2ccccc2)N2[C@H]1[C@@H](C(=O)N1CCCCCCC1)[C@]1(C(=O)Nc3ccc(C#CCCO)cc31)[C@H]2c1ccc(OCCO)cc1 was tested, and the cytotoxicity call was “inactive”. In the case of C[C@@H]1CN([C@H](C)CO)C(=O)Cc2cc(NC(=O)Nc3ccc4c(c3)OCO4)ccc2O[C@H]1CN(C)Cc1ccc(-c2ccccc2)cc1, the cytotoxicity call is reported as “inactive”. With COc1cccc(-c2ccc3c(c2)O[C@@H](CN(C)Cc2cncnc2)[C@@H](C)CN([C@@H](C)CO)S3(=O)=O)c1 the cytotoxicity call was “inactive”. CC(C)NC(=O)Nc1cccc2c1O[C@@H](CN(C)Cc1ccc3c(c1)OCO3)[C@@H](C)CN([C@@H](C)CO)C2=O was tested, and the cytotoxicity call was “inactive”. COc1ccc(CN(C)C[C@H]2OCCCC[C@@H](C)Oc3ccc(NC(=O)c4ccccc4)cc3C(=O)N([C@@H](C)CO)C[C@H]2C)cc1 was tested, and the cytotoxicity call was “inactive”. CO[C@@H]1CN(C)C(=O)c2cc(NC(=O)Nc3cccc(Cl)c3)ccc2OC[C@@H](C)N(C(=O)Nc2c(C)noc2C)C[C@@H]1C was tested, and the cytotoxicity call was “inactive”. C[C@H]1CN([C@@H](C)CO)C(=O)c2cccc(NC(=O)Nc3ccc(F)cc3)c2O[C@@H]1CN(C)Cc1ccc(C(=O)Nc2ccccc2N)cc1 was tested, and the cytotoxicity call was “inactive”. For C[C@H](CO)N1C[C@H](C)[C@@H](CN(C)Cc2ccc(C(F)(F)F)cc2)Oc2ccc(NC(=O)CCCCCC(=O)Nc3ccccc3N)cc2C1=O, the cytotoxicity call was “inactive”. With C[C@H](CO)N1C[C@H](C)[C@@H](CN(C)Cc2ccc(C(F)(F)F)cc2)Oc2ccc(NC(=O)Nc3ccccc3)cc2C1=O the cytotoxicity call was “active”. With N[C@H](C(=O)O)[C@@H]1CC(Cl)=NO1 the cytotoxicity call was “active”. With COc1ccc(S(=O)(=O)Nc2ccc3c(c2)C(=O)N([C@H](C)CO)C[C@@H](C)[C@@H](CN(C)C(=O)Nc2ccccc2)OCCCC[C@@H](C)O3)cc1 the cytotoxicity call was “inactive”. With C[C@@H]1CCCCO[C@H](CN(C)C(=O)NC2CCCCC2)[C@H](C)CN([C@H](C)CO)C(=O)c2cc(NC(=O)CCC(F)(F)F)ccc2O1 the cytotoxicity call was “inactive”. O=C(C[C@@H]1CC[C@H]2[C@@H](COC[C@@H](O)CN2S(=O)(=O)c2ccc(F)cc2)O1)NCc1ccc(Cl)c(Cl)c1 was tested, and the cytotoxicity call was “inactive”. For C[C@@H]1CN([C@@H](C)CO)C(=O)c2cc(NS(=O)(=O)c3ccc(Cl)cc3)ccc2O[C@H]1CN(C)Cc1ccc(-c2ccccc2)cc1, the cytotoxicity call was “inactive”. For CCN(CC)CCNc1ccc(COc2cccc(/C=C(C)/C=C/C(=O)NO)c2)c2sc3ccccc3c(=O)c12, the cytotoxicity call was “inactive”. With C[C@H](CO)N1C[C@H](C)[C@@H](CN(C)S(C)(=O)=O)OCCCC[C@H](C)Oc2ccc(NS(C)(=O)=O)cc2C1=O the cytotoxicity call was “inactive”.
